Source: PubChem BioAssay (NCATS)
Results filed as inconclusive are left out. Values without a mark were called inactive. The call rests on the fitted dose curve; in most records, active means well fitted inhibition curve with a large enough effect; inconclusive means small, poorly fitted or top-dose-only effect, or effect the other way; inactive means flat fitted curve, though single readings scatter.

What follows are molecules tested against ATP-dependent 6-phosphofructokinase (Trypanosoma brucei brucei) (UniProt O15648) (assay: qHTS Assay to Find Inhibitors of T. brucei phosphofructokinase: hit validation (AID 492961;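 further: luminescence reports ADP formed as PFK phosphorylates fructose-6-phosphate with ATP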)). Settings: T. brucei PFK, ADP-Glo luminescence; series mostly up to 51.4 µM; activity change, negative = inhibition: at the top concentration.
ATP-dependent 6-phosphofructokinase (Trypanosoma brucei brucei), sequence (O15648 whole entry, looked up): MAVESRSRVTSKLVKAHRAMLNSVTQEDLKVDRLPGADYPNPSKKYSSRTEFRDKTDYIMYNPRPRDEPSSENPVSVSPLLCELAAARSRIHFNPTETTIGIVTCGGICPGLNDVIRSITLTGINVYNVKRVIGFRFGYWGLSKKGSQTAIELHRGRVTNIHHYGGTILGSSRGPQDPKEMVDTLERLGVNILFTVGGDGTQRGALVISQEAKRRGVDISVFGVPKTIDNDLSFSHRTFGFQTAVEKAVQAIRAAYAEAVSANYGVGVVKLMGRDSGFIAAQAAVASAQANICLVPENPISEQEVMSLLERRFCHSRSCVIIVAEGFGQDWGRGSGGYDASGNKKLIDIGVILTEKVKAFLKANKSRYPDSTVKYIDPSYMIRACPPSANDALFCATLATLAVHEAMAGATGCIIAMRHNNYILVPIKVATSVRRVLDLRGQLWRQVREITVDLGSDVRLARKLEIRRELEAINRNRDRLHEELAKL
Procedure, shortened: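 Compounds titrated; %activity normalized to 0x and 1x enzyme controls, curve-fitted. Readout: ADP-Glo luminescence after 45 min room-temperature reaction of 1.25 nM PFK, 0.1 mM ATP, 0.5 mM F6P, pH 8.0.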
On the % scale 0 is the no-effect control and ±100 the full control effect.

Row | SMILES | activity change, negative = inhibition
1 | CN1CCC(OC(c2ccccc2)c2ccccc2)CC1 | 9.92% [at 24.3 µM]
2 | OC[C@H]1O[C@@H]2O[C@H]3[C@H](O)[C@@H](O)[C@@H](O[C@H]4[C@H](O)[C@@H](O)[C@@H](O[C@H]5[C@H](O)[C@@H](O)[C@@H](O[C@H]6[C@H](O)[C@@H](O)[C@@H](O[C@H]7[C@H](O)[C@@H](O)[C@@H](O[C@H]8[C@H](O)[C@@H](O)[C@@H](O[C@H]1[C@H](O)[C@H]2O)O[C@@H]8CO)O[C@@H]7CO)O[C@@H]6CO)O[C@@H]5CO)O[C@@H]4CO)O[C@@H]3CO | 14.8%
3 | CC(=O)Nc1ccc(CC(=O)O)cc1 | -14.9%
4 | CC(=O)O[C@]1(C(C)=O)CC[C@H]2[C@@H]3C=C(Cl)C4=CC(=O)CC[C@]4(C)[C@H]3CC[C@@]21C | 0.613%
5 | O=S(c1cc(Cl)cc(Cl)c1O)c1cc(Cl)cc(Cl)c1O | -13.7%
6 | Cc1ncc(CO)c(C=O)c1O | -6.8%
7 | Cc1cc(-c2ccccc2)nnc1NCCN1CCOCC1 | -7.33%
8 | C#C[C@]1(O)CC[C@H]2[C@@H]3CCC4=CC(=O)CC[C@@H]4[C@H]3CC[C@@]21CC | -5.09%
9 | CCCCNc1ccc(C(=O)OCCOCCOCCOCCOCCOCCOCCOCCOCCOC)cc1 | 1.75% [at 24.3 µM]
10 | CCCCNC(=O)NS(=O)(=O)c1ccc(N)cc1 | -5.86%
11 | CC(C)CCCC(C)N (configuration not stated) | 1.22%
12 | CCOc1ccccc1C(N)=O | -0.696%
13 | C#C[C@]1(OC(C)=O)CC[C@H]2[C@@H]3CCC4=C/C(=N/O)CC[C@@H]4[C@H]3CC[C@@]21CC | -1.86%
14 | FC(F)(F)C(F)(F)C(F)(F)C(F)(F)C(F)(F)C(F)(F)C(F)(F)C(F)(F)Br | 0.148%
15 | CCCN(CCc1cccs1)[C@H]1CCc2c(O)cccc2C1 | 1.04%
16 | CCOC(=O)C(C#N)=C(c1ccccc1)c1ccccc1 | -6.41%
17 | C=CCN1CCc2nc(N)sc2CC1 | -13.7%
18 | CC[C@H](c1ccc(O)cc1)[C@@H](CC)c1ccc(O)cc1 | -1.92% [at 24.3 µM]
19 | Cc1ccc(-c2ncc(Cl)cc2-c2ccc(S(C)(=O)=O)cc2)cn1 | 2.71%

Row | SMILES | activity change, negative = inhibition
20 | COc1ccccc1N1CCN(CCCCNC(=O)c2ccc(-c3ccc(C(C)=O)cc3)cc2)CC1 | 5.32%
21 | CN(C)CCN1C(=O)c2ccccc2N(C)c2ccccc21 | 13.8%
22 | C/C=C/c1ccc(O)c(OC)c1 | -2.1%
23 | Cc1cc(CC(=O)O)c(C)n1-c1ccc(Cl)cc1 | -6.24%
24 | CN(Cc1ccc(C(C)(C)C)cc1)Cc1cccc2ccccc12 | 11.6%
25 | O=C(NC1CCN(CCc2c[nH]c3ccccc23)CC1)c1ccccc1 | -7.05%
26 | CCCCCCCCOc1ccc(C(=O)c2ccccc2)c(O)c1 | 2.53%
27 | O=C(CCN1CCN2CCCC2C1)N1c2ccccc2Sc2ccc(Cl)cc21 (configuration not stated) | 12.8%
28 | COc1ccc(CN(CCN(C)C)c2ncccn2)cc1 | 9.56%
29 | C[C@@H](O)[C@H]1C(=O)N2C(C(=O)O)=C(S[C@@H]3CN[C@H](CNS(N)(=O)=O)C3)[C@H](C)[C@H]12 | -7.61%
30 | NS(=O)(=O)c1cc(C(=O)O)cc(N2CCCC2)c1Oc1ccccc1 | -2.38% [at 24.3 µM]
31 | Cc1cccc(C)c1NC(=O)c1ccccc1C(=O)O | -8.38%
32 | O=C(NCCc1c[nH]c2ccccc12)c1cccnc1 | 0%
33 | COc1cc(O)c(C(=O)c2ccccc2)cc1S(=O)(=O)O | -7.68%
34 | O=C(CCCN1CC=C(n2c(=O)[nH]c3ccccc32)CC1)c1ccc(F)cc1 | 9.09%
35 | CC(=O)Nc1ccc(OCC(O)CNC(C)C)cc1 (configuration not stated) | 6.4%
36 | c1ccc(CC2=NCCN2)cc1 | 12.6% [at 24.3 µM]
37 | CCOc1cc(OCC)c(C(=O)CCC(=O)O)cc1OCC | -3.35%
